{"source": "PubChem BioAssay AID894", "about": "(National Center for Advancing Translational Sciences (NCATS), 2007)", "note": "In all, about 150,000 compounds went through this assay and about 6,500 (4.3%) were called active. Roughly 12% stayed inconclusive and do not appear here. This excerpt belongs to a sample that is enriched for actives. A number with no mark means an inactive call. Calls come from the whole dose curve; as a rule, active = well fitted inhibition curve with a large enough effect (not every such curve was filed as active); inconclusive = small, poorly fitted or top-dose-only effect, or another doubt; inactive = no such curve, though single readings can be large or run the other way. % is set by controls: 0 for no effect and ±100 for the full control effect; potency is the fitted concentration of half-maximal effect.", "data": [{"biological_target": "15-hydroxyprostaglandin dehydrogenase [NAD(+)] (Homo sapiens) (UniProt P15428)", "sequence (P15428 whole entry, looked up)": "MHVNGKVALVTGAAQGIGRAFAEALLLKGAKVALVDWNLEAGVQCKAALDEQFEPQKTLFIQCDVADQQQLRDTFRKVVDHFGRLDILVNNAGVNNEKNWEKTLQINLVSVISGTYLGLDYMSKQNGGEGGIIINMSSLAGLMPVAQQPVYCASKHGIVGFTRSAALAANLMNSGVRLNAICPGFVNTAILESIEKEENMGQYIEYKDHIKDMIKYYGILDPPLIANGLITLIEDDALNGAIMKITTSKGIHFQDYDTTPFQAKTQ", "assay": "qHTS Assay for Inhibitors of HPGD (15-Hydroxyprostaglandin Dehydrogenase)", "conditions": "purified HPGD, NADH fluorescence kinetic, PGE2 substrate; activity change, negative = inhibition: active compounds read low", "excerpt": "Human 15-Hydroxyprostaglandin dehydrogenase (HPGD) catalyzes the inactivation of prostaglandin E2, and plays a major role in cancer biology by antagonizing the oncogenic potential of cyclooxygenase type 2 (COX2). Assays are available, based on absorbance/fluorescence increase of NADH with the substrate 15-OH prostaglandin E2. References 1. Myung SJ, Rerko RM, Yan M, Platzer P, Guda K, Dotson A, Lawrence E, Dannenberg AJ, Lovgren AK, Luo G, Pretlow TP, Newman RA, Willis J, Dawson D, Markowitz SD. 15-Hydroxyprostaglandin dehydrogenase is an in vivo suppressor of colon tumorigenesis. […] 2. Yan M, Rerko RM, Platzer P, Dawson D, Willis J, Tong M, Lawrence E, Lutterbaugh J, Lu S, Willson JK, Luo G, Hensold J, Tai HH, Wilson K, Markowitz SD. 15-Hydroxyprostaglandin dehydrogenase, a COX-2 oncogene antagonist, is a TGF-beta-induced suppressor of human gastrointestinal cancers. Proc Natl Acad Sci U S A. 2004 Dec 14;101(50):17468-73. 3. Yang L, Amann JM, Kikuchi T, Porta R, Guix M, Gonzalez A, Park KH, Billheimer D, Arteaga CL, Tai HH, Dubois R, Carbone DP, Johnson DH. Inhibition of Epidermal Growth Factor Receptor Signaling Elevates 15-Hydroxyprostaglandin Dehydrogenase in Non-Small-Cell Lung Cancer. Cancer Res. 2007 Jun 15;67(12):5587-5593. Inhibition of HPGD activity was screened by utilizing prostaglandin as an electron donor and NAD+ as an electron acceptor/cofactor. An increase in the fluorescence intensity due to conversion of NAD+ to NADH was used to measure the enzyme activity. NIH Chemical Genomics Center [NCGC] Structural Genomics Consortium [SGC]\nBuffer: 50 mM Tris-HCl, 0.01% Tween 20, pH 8. Enzyme Buffer: 50 mM Tris-HCl, 0.5 mM NAD+ and 0.01% Tween 20, pH 8. Reagents/Controls: Buffer in columns 3 and 4 as negative control (no enzyme). Substrate/cofactor solution: 1 mM NAD+ and 30 uM prostaglandin (Sigma, prostaglandin E2, # P5640) final concentrations dispensed throughout the plate. Enzyme: 20 nM HPGD final concentration in columns 1, 2, 5-48. Column 1 and 2 is neutral (100% activity). A titration of control inhibitor GW5074 (G6416 Sigma-Aldrich, St. Louis, MO) top concentration 10 mM in DMSO, then 1:2 dilution for a total of 16 concentrations in duplicate) was pin-transferred into column 2. Assay Steps: Three uL of enzyme were dispensed to 1536-well Greiner black solid bottom plates. Compounds and control inhibitor (23 nL) were transferred via Kalypsys PinTool. The plates were incubated for 15 min at room temperature, and then 1 uL of substrate/cofactor solution was added to start the reaction. The plates were immediately transferred to and read 5 times every 30 seconds on ViewLux High-throughput CCD imager (Perkin-Elmer) using 360 nm excitation and 450 nm emission fluorescence protocol. The fluorescence intensity difference between the last and the first time points was used to compute reaction progress.", "units": {"activity change, negative = inhibition": "%"}, "values": [{"smiles": "CN(C)c1cc2c(Nc3ccc4c(cnn4Cc4ccccc4)c3)ncnc2cn1", "Potency": "12.6 µM (active)"}, {"smiles": "Cc1[nH]c2ccccc2c1/C=N\\NC(=O)Cn1nnc(-c2ccccc2)n1", "activity change, negative = inhibition": -7.96}, {"smiles": "COc1ccc(/C=C/C(=O)c2ccc(NS(=O)(=O)c3ccc(C)cc3)cc2)cc1O", "activity change, negative = inhibition": -19.9}, {"smiles": "O=C(NCc1ccco1)c1sc2cccc(F)c2c1Cl", "Potency": "3.98 µM (active)"}, {"smiles": "Cc1cccc2cc(CN(C(=O)c3cccs3)c3ccccc3)c(=O)[nH]c12", "activity change, negative = inhibition": -18.7}, {"smiles": "Nc1nc(SCC(=O)NCCN2CCOCC2)nc2sc3c(c12)CCC3", "activity change, negative = inhibition": -10.4}, {"smiles": "O=C(c1ccccc1)c1ccc(OC(=O)N2CCCC2)cc1", "activity change, negative = inhibition": -20}, {"smiles": "C[N+]1(CC(O)COc2ccccc2)CCN(C(=O)c2ccc([N+](=O)[O-])cc2)CC1", "note": "(stereo not drawn)", "activity change, negative = inhibition": -8.27}, {"smiles": "COC(=O)c1ccc(/C=N\\n2c(C)nnc2C)cc1", "activity change, negative = inhibition": -12.4}, {"smiles": "Cc1nc2nc(SCC(=O)NCc3ccco3)nn2c(C)c1Cc1ccccc1", "Potency": "22.4 µM (active)"}, {"smiles": "CN(c1ccccc1)S(=O)(=O)c1ccc(Cl)c(C(=O)NCCc2c[nH]c3ccccc23)c1", "activity change, negative = inhibition": -0.557}, {"smiles": "O=C(CCc1nc2ccccc2c(=O)[nH]1)OCC(=O)c1cccc(Cl)c1", "activity change, negative = inhibition": -9.26}, {"smiles": "CC(=O)Nc1ccc(C(=O)OCC(=O)Nc2ccc([N+](=O)[O-])cc2C(F)(F)F)cc1", "activity change, negative = inhibition": -4.2}, {"smiles": "Cc1ccc(Nc2ccc(C(N)=O)cc2[N+](=O)[O-])cc1", "activity change, negative = inhibition": -24.4}, {"smiles": "O=C(Cc1ccccc1)NCc1ccc(F)cc1", "activity change, negative = inhibition": -22.4}, {"smiles": "CCN=C1S/C(=C\\c2cc(Br)ccc2OCC(=O)OCC)C(=O)N1CC", "activity change, negative = inhibition": 51.2}, {"smiles": "C/C(=N\\NC(=O)Cc1ccc(F)cc1)c1ccc(F)cc1", "activity change, negative = inhibition": -3.27}, {"smiles": "COC(=O)C(C(=O)OC)[C@@H](NC=O)c1ccccc1", "activity change, negative = inhibition": -1.83}, {"smiles": "Nc1nc(CC(=O)CSc2ccc(Cl)cc2)nc(Nc2ccc(F)cc2)n1", "activity change, negative = inhibition": -7.75}, {"smiles": "CCOC(=O)C1=C(c2ccc(OC)cc2)C(=O)c2ccccc2C1=O", "activity change, negative = inhibition": -6.53}, {"smiles": "CCCCC(O)(CCCC)C(=O)NN(C(=O)CCl)c1ccccc1", "activity change, negative = inhibition": -6.18}, {"smiles": "Cc1ccc(C(=O)N/N=C/c2sc(=O)n(Cc3cccc(C(=O)O)c3)c2Cl)cc1", "Potency": "28.2 µM (active)"}, {"smiles": "C=CCNC(=O)CSc1nc2sc(C)c(C)c2c(=O)[nH]1", "Potency": "14.1 µM (active)"}, {"smiles": "CN(c1ccccc1)S(=O)(=O)c1cccc(NC(=O)Cc2c(F)cccc2Cl)c1", "activity change, negative = inhibition": -8.06}, {"smiles": "O=C(O)c1cccc(S(=O)(=O)NCCO)c1", "activity change, negative = inhibition": -3.87}, {"smiles": "COC(=O)c1cccc(-n2[nH]nnc2=S)c1", "Potency": "28.2 µM (active)"}, {"smiles": "O=C(c1ccc(CSc2ccccc2)cc1)N1CCCCCC1", "Potency": "0.316 µM (active)"}, {"smiles": "N#Cc1ccsc1NC(=O)CN1CCN(S(=O)(=O)c2cc(Cl)ccc2Cl)CC1", "activity change, negative = inhibition": -24.3}]}]}
